{"source": "PubChem BioAssay (Tox21)", "note": "Results filed as inconclusive are left out. The source made the active and inactive calls. Calls come from the whole dose curve. % is set by controls: 0 for no effect and ±100 for the full control effect.", "data": [{"molecular_target": "D(2) dopamine receptor (Homo sapiens) (UniProt P14416)", "sequence (P14416 whole entry, looked up)": "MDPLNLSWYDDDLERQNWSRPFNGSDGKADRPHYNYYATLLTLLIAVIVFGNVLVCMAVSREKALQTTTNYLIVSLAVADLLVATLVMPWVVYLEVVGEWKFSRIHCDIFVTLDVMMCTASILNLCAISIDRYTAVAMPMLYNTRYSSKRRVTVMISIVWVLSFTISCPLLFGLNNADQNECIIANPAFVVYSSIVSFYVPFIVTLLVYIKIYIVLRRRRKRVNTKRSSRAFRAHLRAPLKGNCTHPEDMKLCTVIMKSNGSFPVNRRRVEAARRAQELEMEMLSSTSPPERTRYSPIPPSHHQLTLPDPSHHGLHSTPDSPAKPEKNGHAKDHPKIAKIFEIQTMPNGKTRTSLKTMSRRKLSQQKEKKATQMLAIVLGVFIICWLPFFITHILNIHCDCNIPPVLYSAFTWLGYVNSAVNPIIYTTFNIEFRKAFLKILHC", "experiment": "Dopamine D2 receptor (DRD2) small molecule agonists, cell-based qHTS assay (AID 1963594); note: nearly all actives have a fitted effect of over 35% in size", "conditions": "HEK293-DRD2 cAMP HTRF, agonist mode, 30 min; series mostly up to 92.4 µM; activation: at the top concentration", "from_the_text": "National Center for Advancing Translational Sciences [NCATS]\nDivision of Preclinical Innovation [DPI]\nU.S. Environmental Protection Agency [EPA]\nNational Institutes of Environmental Health Sciences [NIEHS]\nNational Toxicology Program [NTP]\nU.S. Food and Drug Administration [FDA]\nDRD2 is the D2 subtype of the dopamine receptor, which is coupled to Gi subtype of G protein-coupled receptor. This G protein-coupled receptor inhibits adenylyl cyclase activity. The DRD2-HEK293 cell line stably expressing D2 dopamine receptor can be used for screening agonists and antagonists of interactions between D2 and its ligands. The Hek293-DRD2 cAMP assay is based on HTRF technology. It measures changes of cAMP accumulation in response to Gi coupled GPCR activation or inhibition.\nTox21 Assay Protocol Summary:\nDRD2-Hek293 cells were dispensed at 600 cells/3uL/well in 1536-well white plates using a Multidrop Dispenser. After the assay plates were incubated at a 37 C/5% CO2 incubator for 24 h, 1 uL of Ro20-1724 at final concentration of 0.1 mM was transferred to the assay plate by a Flying Reagent Dispenser. Following Ro20-1724 addition, 23 nL of compound dissolved in DMSO, positive controls or DMSO only was added to the assay plates via Wako pintool station. The assay plates were incubated at room temperature for 10 min. Next, 1 uL of NKH477 at 200nM was added into the plates. After the assay plates were incubated at room temperature for an additional 30 min, 2.5 ul/well of cAMP-d2 and 2.5 ul/well of anti-cAMP-cryptate were added respectively into the assay plates using a Flying Reagent Dispenser. The plates were incubated at room temperature for 1 h. The fluorescence intensity in the plates was measured at 340 nm excitation and 665 & 620 nm emission by an Envision plate reader.", "values": [{"smiles": "CCN[C@H](C)Cc1cccc(C(F)(F)F)c1", "activation": "10.1% (inactive)"}, {"smiles": "CCN(CC)c1nc(C)cc(OP(=S)(OC)OC)n1", "activation": "5.68% (inactive)"}, {"smiles": "CCC1(CC)C(=O)NC(=O)NC1=O", "activation": "-11.8% [at 42.5 µM] (inactive)"}, {"smiles": "CC1C(=O)C[C@]2(C(C)C)C[C@H]12", "note": "(stereo not given in full)", "activation": "0.315% (inactive)"}, {"smiles": "C[N+](C)=CCl", "activation": "2.61% (inactive)"}, {"smiles": "COC(=O)C1(O)c2ccccc2-c2ccccc21", "activation": "-1.34% (inactive)"}, {"smiles": "[F][Sn]([c]1ccccc1)([c]1ccccc1)[c]1ccccc1", "activation": "-9.44% (inactive)"}, {"smiles": "Cc1nc(N(C)C)nc(OC(=O)N(C)C)c1C", "activation": "-15.1% (inactive)"}, {"smiles": "CC(C)Oc1cccc(NC(=O)c2ccccc2C(F)(F)F)c1", "activation": "-20.9% (inactive)"}, {"smiles": "O=S(=O)(O)F", "activation": "-3.12% (inactive)"}, {"smiles": "O=c1ssc(Cl)c1Cl", "activation": "0.446% (inactive)"}, {"smiles": "C=CC(=O)N(C)C", "activation": "1.25% (inactive)"}, {"smiles": "CCOCn1c(-c2ccc(Cl)cc2)c(C#N)c(Br)c1C(F)(F)F", "activation": "1.05% (inactive)"}, {"smiles": "Cc1c(COC(=O)[C@@H]2[C@H](/C=C(\\Cl)C(F)(F)F)C2(C)C)cccc1-c1ccccc1", "Potency": "inactive"}, {"smiles": "C=CCc1ccc(OC(=O)Cc2ccccc2)c(OC)c1", "activation": "-10.1% (inactive)"}, {"smiles": "CCC(C)(NC(=O)c1cc(Cl)c(C)c(Cl)c1)C(=O)CCl", "note": "(stereo not given)", "activation": "-12% (inactive)"}, {"smiles": "CC(C)(N)Cc1ccc(Cl)cc1", "activation": "4.85% [at 42.5 µM] (inactive)"}, {"smiles": "ClCCCCl", "activation": "-1.36% (inactive)"}, {"smiles": "Nc1cc(Cl)ccc1Cl", "activation": "-1.66% (inactive)"}, {"smiles": "CC(C)(C)N(NC(=O)c1ccc(Cl)cc1)C(=O)c1ccccc1", "activation": "1.99% (inactive)"}, {"smiles": "Cc1ccc2ccccc2c1C", "Potency": "inactive"}, {"smiles": "CCCCCCCCBr", "activation": "-0.799% (inactive)"}, {"smiles": "c1ccc2c(c1)OCC(C1=NCCN1)O2", "note": "(stereo not given)", "activation": "-21.7% [at 42.5 µM] (inactive)"}, {"smiles": "Cc1cc(C)c(C(=O)P(=O)(c2ccccc2)c2ccccc2)c(C)c1", "activation": "-4.88% (inactive)"}, {"smiles": "COC(C)(C)CCC[C@H](C)C/C=C/C(C)=C/C(=O)OC(C)C", "activation": "-6.1% (inactive)"}, {"smiles": "S=C=NCCc1ccccc1", "activation": "16.6% (inactive)"}, {"smiles": "C=C(C)CN(CC)c1c([N+](=O)[O-])cc(C(F)(F)F)cc1[N+](=O)[O-]", "activation": "-8.69% (inactive)"}, {"smiles": "Oc1c(Cl)cc(Cl)cc1Cl", "Potency": "inactive"}, {"smiles": "CCOP(=S)(OCC)SCCl", "activation": "-1.87% (inactive)"}, {"smiles": "C#CC1(O)CCCCC1", "activation": "-0.257% (inactive)"}, {"smiles": "COc1ccc([N+](=O)[O-])cc1O", "activation": "0.457% [at 42.5 µM] (inactive)"}, {"smiles": "Oc1c(Cl)cccc1Cl", "activation": "-0.342% (inactive)"}, {"smiles": "CCCCCCCCCC[N+](C)(C)CCCCCCCCCC", "activation": "-17.9% (inactive)"}, {"smiles": "CCN[C@@H](C)Cc1ccccc1", "activation": "-2.79% (inactive)"}, {"smiles": "CO/C=C(/C(=O)OC)c1ccccc1COc1cccc(C(F)(F)F)n1", "activation": "-18.7% (inactive)"}, {"smiles": "Clc1ccc(CCC(Cn2ccnc2)Sc2c(Cl)cccc2Cl)cc1", "note": "(stereo not given)", "activation": "-20% [at 42.5 µM] (inactive)"}, {"smiles": "CNC(=O)/C=C(\\C)OP(=O)(OC)OC", "activation": "10.1% (inactive)"}, {"smiles": "N#CCCSCCC#N", "activation": "2.46% (inactive)"}, {"smiles": "O=C(OC1CCCCC1)c1ccccc1C(=O)OC1CCCCC1", "activation": "-1.97% (inactive)"}, {"smiles": "ClC(Cl)C(Cl)Cl", "activation": "0.126% (inactive)"}]}]}
